Records with an inconclusive call do not appear. A number with no mark means an inactive call. The call rests on the fitted dose curve; in most records, active means well fitted cell-killing curve with a large enough effect in the repeat runs; inconclusive means weak or mixed curves, or effect the other way; inactive means no such curve, though single readings can be large or run the other way.
Experiment: qHTS assay to identify small molecule antagonists of the peroxisome proliferator-activated receptor gamma (PPARg) signaling pathway - cell viability counter screen (AID 743194); further: nearly all actives have a fitted effect of over 55% in size
Conditions: PPARg-bla HEK293H viability, CellTiter-Glo luminescence, 17 h, co-treated with 50 nM rosiglitazone; series mostly up to 62.6 µM; activity change, negative = cytotoxicity: at the top concentration
Source text: U.S. Tox21 Program National Center for Advancing Translational Sciences [NCATS] NIH Chemical Genomics Center [NCGC] U.S. Environmental Protection Agency [EPA] National Institutes of Environmental Health Sciences [NIEHS] National Toxicology Program [NTP] U.S. Food and Drug Administration [FDA] Tox21 Assay Overview: The peroxisome proliferator-activated receptors (PPARs) are lipid-activated transcription factors of the nuclear receptor superfamily with three distinct subtypes namely PPAR alpha, PPAR delta (also called PPAR beta) and PPAR gamma (PPARg). All these subtypes heterodimerize with Retinoid X receptor (RXR) and these heterodimers regulate transcription of various genes. PPAR-gamma receptor (glitazone receptor) is involved in the regulation of glucose and lipid metabolism. To identify the compounds that activate PPAR-gamma signaling, GeneBLAzer PPAR gamma UAS-bla HEK293H cell line (Invitrogen, Carlsbad, CA, USA) containing a beta-lactamase reporter gene under the control of an Upstream Activator Sequence (UAS) was used to screen the Tox21 compound library. The cytotoxicity of the Tox21 compound library against the PPARg-bla cell line was tested in parallel by measuring the cell viability using CellTiter-Glo assay in the same wells.
Tox21 Assay Protocol Summary: PPARg-bla cells were dispensed at 3000 cells/5uL/well in 1536-well black wall/clear bottom plates using a Multidrop Combi (Thermo Fisher Scientific, Waltham, MA) dispenser. After the assay plates were incubated at 37 C and 5% CO2 for 5 h, 23 nL of compounds dissolved in DMSO, positive controls or DMSO only was transferred to the assay plate by a Pintool station (Kalypsys, San Diego, CA), followed by addition of 1ul Rosiglitazone (50 nM, final concentration in the wells). The assay plates were incubated at 37 C for 17 h, and then 1 uL of LiveBLAzerTM B/G FRET substrate was added using a Bioraptr Flying Reagent Dispenser (FRD) workstation (Beckman Coulter, Indianapolis, IN, USA). The assay plates were incubated at room temperature for 1 h and fluorescence intensity was measured by an Envision plate reader (PerkinElmer, Shelton, CT). For cell viability readout that measures cytotoxicity, 4 ul/well of CellTiter-Glo reagent was added into the assay plates using a Flying Reagent Dispenser. After 30 min incubation at room temperature, the luminescence intensity in the plates was measured using a ViewLux plate reader (PerkinElmer).
For COc1cc2c(cc1OC)C(C(C(=O)N(CCc1ccc(OC)c(OC)c1OC)CCc1ccc(OC)c(OC)c1OC)c1ccccc1)=NCC2 (stereo not given), the “activity change, negative = cytotoxicity” value was -6.75%.
For CC(=O)[O][Al][O]C(C)=O, the “activity change, negative = cytotoxicity” value was 1.2%.
For CC(=O)OC[C@H]1O[C@@H](n2ncc(=O)[nH]c2=O)[C@H](OC(C)=O)[C@@H]1OC(C)=O, the “activity change, negative = cytotoxicity” value was -0.81%.
In the case of Nc1cc(C(=O)O)c(O)c(S(=O)(=O)O)c1, the “activity change, negative = cytotoxicity” value was 5.5%.
For CC(C)(C)Cl, the “activity change, negative = cytotoxicity” value was -10.3% [at 81.1 µM].
With Cc1nn(C)c(Oc2ccccc2)c1/C=N/OCc1ccc(C(=O)OC(C)(C)C)cc1 the “activity change, negative = cytotoxicity” value was -23.2%.
For COc1ccc(C)cc1[N+](=O)[O-], the “activity change, negative = cytotoxicity” value was -3.17% [at 81.1 µM].
For C[N+]1(CC2COC(c3ccccc3)(C3CCCCC3)O2)CCCCC1 (stereo not given), the “activity change, negative = cytotoxicity” value was -1.99%.
In the case of CCCCc1ncc(/C=C(\Cc2cccs2)C(=O)O)n1Cc1ccc(C(=O)O)cc1, the “activity change, negative = cytotoxicity” value was 4.09%.
For O=[N+]([O-])c1ccc(NCCO)c(OCCO)c1, the “activity change, negative = cytotoxicity” value was 21.7%.
For COc1ccnc(CS(=O)c2nc3ccc(OC(F)F)cc3[nH]2)c1OC (stereo not given), the “activity change, negative = cytotoxicity” value was -1%.
With Cc1ncc(CO)c(C=O)c1O the “activity change, negative = cytotoxicity” value was 21.4%.
In the case of O=C1c2ccccc2S(=O)(=O)N1CCCCN1CCN(c2ncccn2)CC1, the “activity change, negative = cytotoxicity” value was 5.67%.
With C[N+](C)(C)CCOC(=O)CCC(=O)OCC[N+](C)(C)C the “activity change, negative = cytotoxicity” value was 1.34%.
With CN1CCC(N(Cc2cccs2)c2ccccc2)CC1 the “activity change, negative = cytotoxicity” value was -9.29%.
For O=C(O)c1ccc(S(=O)(=O)O)cc1C(=O)O, the “activity change, negative = cytotoxicity” value was -18.5% [at 81.1 µM].
For C=CC(=O)OCCOc1ccccc1, the “activity change, negative = cytotoxicity” value was 2.5%.
With CCOC(=O)c1cccnc1 the “activity change, negative = cytotoxicity” value was 25.9%.
For O=[N+]([O-])c1ccc2[nH]ncc2c1, the “activity change, negative = cytotoxicity” value was 11.4%.
For Nc1ccc([N+](=O)[O-])c(C(F)(F)F)c1, the “activity change, negative = cytotoxicity” value was 3.95%.
In the case of O=C(O)C1(C(=O)O)CCC1.[NH2-].[NH2-].[Pt+2], the “activity change, negative = cytotoxicity” value was 2.13%.
For CCC(CC)Nc1ccc(C)c(C)c1, the “activity change, negative = cytotoxicity” value was 4.91%.
For O=C(O)CC(=O)C(=O)O, the “activity change, negative = cytotoxicity” value was 5.33% [at 81.1 µM].
For COc1ccc2cccc(CCNC(C)=O)c2c1, the “activity change, negative = cytotoxicity” value was 8.49%.
In the case of C=CC(=O)OCCOCCOCCOCCOC(=O)C=C, the “activity change, negative = cytotoxicity” value was -34.7% [at 81.1 µM].
In the case of Nc1c(CC(=O)O)cccc1C(=O)c1ccc(Br)cc1, the “activity change, negative = cytotoxicity” value was 4.23%.
In the case of O=C(OCCCCCCOC(=O)c1ccccc1)c1ccccc1, the “activity change, negative = cytotoxicity” value was 11%.
For CC(C)CC(=O)C1C(=O)c2ccccc2C1=O, the “activity change, negative = cytotoxicity” value was -16%.
With CCCn1cnc2c1c(=O)n(CCCCC(C)=O)c(=O)n2C the “activity change, negative = cytotoxicity” value was 11.2%.
With O=C1OC(CN2CCOCC2)CN1/N=C/c1ccc([N+](=O)[O-])o1 (stereo not given) the “activity change, negative = cytotoxicity” value was 6.27%.
In the case of C=C(C)C(=O)OCCOCC, the “activity change, negative = cytotoxicity” value was 3.36% [at 81.1 µM].
With CCC(C)(C)CC the “activity change, negative = cytotoxicity” value was -14% [at 81.1 µM].
For NC(N)=NCCC[C@H](N)C(=O)O, the activity change, negative = cytotoxicity was 5.54% [at 5.95 µM].
For O=[N+]([O-])c1cccc(S(=O)(=O)O)c1, the “activity change, negative = cytotoxicity” value was -14.7% [at 81.1 µM].
With CCCOC(C(=O)OC1CCN(C)CC1)(c1ccccc1)c1ccccc1 the “activity change, negative = cytotoxicity” value was -15.5%.
For Cc1oc2c(NC(=O)c3c(Cl)cccc3Cl)cccc2c1C(C)(C)O, the “activity change, negative = cytotoxicity” value was -8.43%.
With CC1OC(=O)C(C)OC1=O (stereo not given) the “activity change, negative = cytotoxicity” value was -0.0844%.
In the case of CCCCNc1ccc(C(=O)OCCOCCOCCOCCOCCOCCOCCOCCOCCOC)cc1, the “activity change, negative = cytotoxicity” value was -2.42%.
For CN(C)c1ccc(CCO)cc1, the “activity change, negative = cytotoxicity” value was 12%.
In the case of CC1=CCCC(C)(C)C12CCC(C)O2 (stereo not given), the “activity change, negative = cytotoxicity” value was -32.9%.
On the % scale 0 is the no-effect control and ±100 the full control effect.
